Source: PubChem BioAssay (National Center for Advancing Translational Sciences (NCATS))
Rows were chosen to be rich in hits. Some 7.3% of all compounds tested hit in one or more screens of this group.
HCV inhibitor: inhibitors of hepatitis C virus infection; Huh7.5.1 HCVcc-Cre infection, luciferase reporter, 44 h; 3.4% of 340,000 active; Potency, µM (doses to about 41.8 µM), hits mostly inhibitors; active means well fitted inhibition curve with a large enough effect; inconclusive means small, poorly fitted or top-dose-only effect, or another doubt; inactive means no such curve, though single readings can be large or run the other way
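After 44 h co-culture of compound, cells and HCVcc-Cre (~0.5 moi), substrate is added for 15 min at room temperature and luciferase measured over 15 sec. Cells were seeded at 1,000/well and pre-cultured 4 h.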
Vaccinia mCherry: inhibitors of vaccinia virus infection (mCherry reporter signal); Vaccinia virus mCherry reporter infection, fluorescence; Potency, µM (titrated, usually from 36.5 µM), hits mostly inhibitors; 0.63% of 310,000 active; AID 720579; calls by dose curve; tested in A549 cells; further: nearly all actives have a fitted effect of over 35% in size
Vaccinia Venus: vaccinia inhibition (Venus reporter). Potency, µM (highest dose often 36.5 µM), actives largely listed as inhibitors. 0.46% of 330,000 active. Vaccinia virus Venus reporter expression, fluorescence; calls by dose curve; tested in A549 cells; further: nearly all actives have a fitted effect of over 30% in size
HCMV antiviral: human cytomegalovirus inhibition; HFF cells, HCMV-luciferase reporter, 72 h; stronger effect = lower value; activity change, negative = inhibition, % at 57.5 µM; 4.5% of 410,000 active; in the data active means activity change below about -60%; inconclusive means no clear call, values can overlap the other calls; inactive means above about -39%
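Cell-based, HFFs, 1000 cells/well, 16 h 37C; cpds in DMSO + HCMV-luc, MOI 1 PFU/cell; 72 h 37C; OneGlo luminescence after 5 min RT; norm. to buffer vs Salinomycin 10uM.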
FMDV inh: antivirals against foot and mouth disease virus; FMDV antiviral cell-based qHTS; Potency, µM (doses to about 57.9 µM), usual class: inhibitors; 1.2% of 410,000 active; AID 1159524; calls by dose curve; tested in HEK293T cells; further: read-out not given here; nearly all actives have a fitted effect of over 45% in size
Hits are given with their value; i = inactive; ? = inconclusive; nt = no result given; [ ] = dose if it differs, or a comment.

SMILES	HCV inhibitor	Vaccinia mCherry	Vaccinia Venus	HCMV antiviral	FMDV inh
COc1ccc(Cl)cc1NC(=S)N(CCCN1CCOCC1)Cc1cn(C)c2ccccc12	10µM	?	?	-71.3	i
CCN1CCN(c2ncnc3sc4c(c23)CCC(C)C4)CC1 (configuration not stated)	?	nt	nt	i	i
O=C(NCc1ccco1)c1ccc2nc([C@@H]3O[C@H](CO)[C@H](O)[C@H](O)[C@H]3O)[nH]c2c1	nt	i	i	i	i
COc1ccc(-c2cc3c(nn2)-c2ccccc2C3=O)cc1	i	i	i	i	10µM
CC1=NOC(=O)/C1=C\c1ccc(-c2cc(Cl)ccc2Cl)o1	?	i	i	-103.5	10µM
CC(C)CCNC(=O)COc1ccc2c(c1)C(=O)CC(C)(C)O2	i	i	i	i	i
CCOC(=O)c1c2n(c3c(NCc4ccccc4)ncnc13)CCCC2	5µM	nt	i	i	i
COc1ccc(CCNC(=O)CSc2nnc(-c3ccccc3)c3ccccc23)cc1OC	i	?	i	?	?
CC(C)(C)C(=O)N1CCN(c2ncnc3scc(-c4ccccc4)c23)CC1	?	i	i	-70	i
COc1cc(OC)cc(-c2c(-c3cccs3)c3cc(-c4ccc5cc[nH]c5c4)ccc3n2C)c1	4.5µM	?	i	i	i
CCc1ccc(CC2S/C(=C(\C#N)C(C)=O)NC2=O)cc1 (configuration not stated)	i	nt	nt	-90	i
O=C(C(Cl)Cl)N1c2ccccc2OCC1c1ccccc1 (configuration not stated)	12.6µM	nt	nt	-61.5	?
CC(C)c1ccc(NC(=O)c2cc3c([nH]c2=O)CC(C)(C)CC3=O)cc1	nt	i	i	nt	nt
CC(=O)OCC1(C)CN(c2ccccc2)NC1=O (configuration not stated)	i	nt	nt	-62	i
Cc1ccc(C(=O)/C=C/c2cn(CC(O)CN3CCc4ccccc43)c3ccccc23)cc1 (configuration not stated)	nt	i	i	-74.0	i
Cc1noc(C)c1COc1ccc(C(=O)Nc2nnc(CC(C)C)s2)cc1	?	nt	nt	-62.3	?
O=C(Cc1ccc(OCc2ccccn2)cc1)NO	nt	i	i	nt	nt
O=C(Cc1cccs1)N[C@@H]1c2ccccc2CC[C@@H]1OCc1ccccc1	i	i	i	i	i
O=[N+]([O-])c1ccccc1N=NNc1ccccc1	?	i	i	i	i
CN(Cc1ccccc1)C(=O)c1ccc(Nc2nc(C(N)Cc3ccc(C(F)(F)F)cc3)cs2)nc1 (configuration not stated)	nt	i	?	-98.1	i
CCN1C(Nc2ccccc2)=NC[C@@H]1Cc1ccccc1	i	i	i	i	i
CCc1cccc(NC(=O)Cc2ccc(OC)c(OC)c2)c1	?	i	i	-82	?
CSc1ccccc1OCc1cc(C(=O)NCCn2nc(C)cc2C)no1	nt	i	i	i	i
COc1ccccc1/C=C/C(=O)OCC(=O)c1c[nH]c2ccccc12	?	i	i	i	i
CS(=O)(=O)c1cccc(C(=O)Nc2ccc(-c3nc4ccccc4[nH]3)cc2)c1	?	?	?	-65.1	i
SMILES	HCV inhibitor	Vaccinia mCherry	Vaccinia Venus	HCMV antiviral	FMDV inh
C#CCn1c(=NC(=O)c2cccs2)sc2cccc(OC)c21	?	i	i	-98	i
Oc1ccc(C[C@H]2CNC(=S)N2CC2CCCN2C[C@H](Cc2ccc(O)cc2)N2C[C@H](Cc3ccc(O)cc3)N(CC3CCCCC3)C2=S)cc1 (some centres not stated)	?	?	10µM	-92.6	?
COc1ccc(NC(=O)c2cc(C3CCCCN3C(=O)Cc3ccc(N(C)C)cc3)on2)c(C)c1 (configuration not stated)	nt	i	i	i	?
O=C(NNS(=O)(=O)c1ccc([N+](=O)[O-])cc1)c1ccc([N+](=O)[O-])cc1	i	i	i	i	i
Cc1cc(Br)cc(/C=N/NC(=O)c2ccc3c(c2)OCO3)c1O	?	nt	nt	-103	i
Cc1cc(C)n(CCNC(=O)c2cc(COc3ccc4ncccc4c3)on2)n1	?	nt	nt	i	13µM
COc1cc(C(=O)Nc2ccc(OCc3cc(=O)n4cccc(C)c4n3)cc2)cc(OC)c1OC	nt	8.9µM	?	i	i
CCc1nc(N)nc(N)c1-c1ccc(Cl)c(N=[N+]=[N-])c1	?	?	5.6µM	-79	?
O=S(=O)(NCc1ccc(Cl)cc1)c1ccc(Br)cc1C1CC[C@@H](O)C1 (some centres not stated)	nt	nt	nt	i	nt
COc1ccc(-c2cc(-c3ccccc3)nc(NN)n2)cc1OC	?	?	i	i	i
CCCCn1cc(C(=O)c2cc(Br)ccc2O)cc(C#N)c1=O	11.2µM	nt	?	i	?
CS(=O)(=O)N1CCN(c2ccccc2NC(=O)CSc2ccc(Cl)cc2)CC1	?	i	i	i	?
CN(C)S(=O)(=O)c1cccc(NC(=O)c2cncc(Br)c2)c1	?	i	i	i	i
CC(C)(C)S(=O)(=O)N1C[C@H]2CC/C=C\C/C(c3ccccc3)=C\2[C@@H]1CCO	?	i	i	?	i
COc1ccc(CN2C(=O)C(CC(=O)NC3CCCC3)CC(C(=O)N(C(C)C)C(C)C)=C2C)cc1 (configuration not stated)	nt	i	i	i	i
CC1(c2nnc(Cc3ccccc3)o2)CC(c2cccc(F)c2)=NO1 (configuration not stated)	i	i	i	i	i
Cc1ccc(Nc2nc(N)c([N+](=O)[O-])c(N3CCCC(C)C3)n2)cc1C (configuration not stated)	i	i	i	-61.9	?
CCOc1cc(OCC)cc(C(=O)N2CCC[C@H]2C(=O)N2CCC[C@H]2C(=O)N(C)Cc2ccccc2)c1	nt	i	i	i	i
CCN(CC)S(=O)(=O)c1ccc(S(=O)(=O)N2CCCC(C(=O)NC3CC3)C2)cc1 (configuration not stated)	i	i	i	-83	?
CC(=O)Nc1c(Br)cc2c(c1Br)Cc1cc([N+](=O)[O-])ccc1-2	?	?	i	i	i
CCc1ccc(OCC(=O)N(Cc2ccc(C(C)C)cc2)C2CCS(=O)(=O)C2)cc1 (configuration not stated)	nt	i	i	i	i
Cc1cc(C)c(C)c(OCCCCN2CCCCC2)c1	?	i	i	i	i
N=c1ccn(Cc2c(Cl)cccc2Cl)cc1	?	i	i	-78	i
Cc1c(C)n(CCN(C)C)c2ncnc(NCc3ccccc3)c12	i	i	i	i	i
COc1ccc(-n2nc(C(=O)N(C)c3cc(Cl)ccc3OC)c3c4ccccc4n(C)c3c2=O)cc1	nt	i	i	i	?
SMILES	HCV inhibitor	Vaccinia mCherry	Vaccinia Venus	HCMV antiviral	FMDV inh
O=C1c2ccccc2-c2nnc(-c3ccccc3)cc21	i	i	i	i	i
CC1CCN(CCCNC(=O)c2ccc3c(=O)n(CCc4ccccc4)c(=O)[nH]c3c2)CC1	8.9µM	nt	nt	i	i
O=C(NNC1OC(CO)C(O)C(O)C1O)c1cccnc1 (configuration not stated)	i	i	i	-62	i
C[C@@H](NC(=O)c1ncn2c1c(=O)[nH]c1ccc(Br)cc12)c1ccccc1	nt	?	?	-100	i
Cc1cc2cc(C)c3nnc(SCC(=O)NCc4ccco4)n3c2cc1C	i	i	i	-79.2	nt
CCc1ccc(/C=C2/Sc3ccccc3N(CC(=O)NCC3CCCO3)C2=O)cc1 (configuration not stated)	10µM	nt	nt	i	i
CCOc1ccc(C(=O)/C=C/c2cn(CN3CCN(C)CC3)c3ccccc23)cc1	?	i	i	i	i
CCOC(=O)c1ccc(NC(=O)Nc2ccc3snnc3c2)cc1	nt	i	i	-106	i
